Screens: PubChem, The Scripps Research Institute Molecular Screening Center
Sampled rows, rich in hits. Any-hit rate of the full collection: about 4.8%.
hcDAF-12 act – H. contortus DAF-12 activation, primary screen; actives 1.4% (n = 370,000); activation, % at 6.8 µM; HEK293 hcDAF-12 lit1-tk-luc reporter, luminescence; 0% DMSO, 100% Δ7-dafachronic acid;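 active = activation above the mean of all tested compounds plus 3 SD, cut at about 5.5% in these data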;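 also: 100% = response to 3 µM Δ7-dafachronic acid high control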
SMARCA2 activ – SMARCA2 function activation, primary screen. MG213 cells, MMTV-luciferase reporter, dexamethasone, overnight. AID 652017. actives 1% (n = 370,000). activation, % at 9.1 µM; in the data active = activation above about 7.8%;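 also: 0% = vehicle wells and 100% = reference activator wells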
DAX1 inh-1 – DAX1 (NR0B1) inhibition, primary screen | HEK293T StAR-luciferase reporter, SF-1/DAX-1 repression relief | inhibition, % at 6.8 µM | actives 1.1% (n = 370,000) | AID 652010;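 active = inhibition above the mean over all tested compounds plus 3 SD, cut at about 3.6% in these data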;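 also: 0% = DAX-1 cells with DMSO and 100% = cells lacking DAX-1 with DMSO; higher inhibition means more luminescence from relief of DAX-1 repression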
ssDAF12 agonist – activates DAF-12 receptor from parasite S. stercoralis. HEK293 ssDAF-12/GRIP1 lit1-tk-luc reporter, luminescence; % of 3 µM dafachronic acid response. activation, % at 6.8 µM. actives 1% (n = 370,000);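 active = activation above the mean over all tested compounds plus 3 SD, cut at about 0.9% in these data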;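 also: 0% = DMSO-only wells and 100% = 3 µM delta7-dafachronic acid wells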
DAX1 inh-2 – NR0B1 (DAX1) inhibition. HEK293 Gal4-DAX1 luciferase reporter, luminescence. inhibition, % at 6.75 µM. actives 0.99% (n = 340,000). AID 504766;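 active = inhibition above the mean over all tested compounds plus 3 SD, cut at about 4.2% in these data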;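 also: 0% = DAX1-transfected cells with DMSO and 100% = empty-vector control cells with DMSO; inhibition shows as a rise in luminescence from relieved DAX1 repression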
Target sequence (P51843 207-470 limits assumed): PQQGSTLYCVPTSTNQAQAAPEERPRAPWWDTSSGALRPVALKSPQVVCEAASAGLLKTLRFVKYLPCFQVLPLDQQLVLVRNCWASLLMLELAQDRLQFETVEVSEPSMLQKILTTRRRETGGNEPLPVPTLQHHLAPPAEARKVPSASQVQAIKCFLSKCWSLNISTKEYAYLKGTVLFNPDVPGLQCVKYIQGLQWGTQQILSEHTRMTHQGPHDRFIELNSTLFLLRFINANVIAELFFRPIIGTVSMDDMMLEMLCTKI
hgDAF12 agonist – activates the H. glycines DAF-12 receptor ligand-binding domain; HEK293 GAL4-hgDAF12 UAS-luciferase reporter, agonist luminescence; normalized to butyrate control; activation, % at 6.8 µM; actives 1.8% (n = 370,000); AID 687014;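 active = activation above a cutoff set at the mean of all screened compounds plus 3 SD, cut at about 10% in these data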;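 also: 0% = DMSO wells and 100% = sodium butyrate wells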
SMARCA2 conf – SMARCA2 activation, confirmation screen. actives 30% (n = 3,500). activation, % at 9.1 µM. shares compounds with SMARCA2 activ. MG213 cells, MMTV-luciferase with dexamethasone, luminescence, overnight; MG213 cells expressing E1A, Rb sequestered; DMSO wells 0%, reference activator 100%;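 active = activation above its plate's cutoff, the mean activation of tested wells plus 3 SD, cut at about 7.9% in these data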
VP16 Luc act – activates GAL4-VP16 luciferase, flagging SMARCA2 activator hits. activation, % at 9.1 µM. shares compounds with SMARCA2 activ. actives 41% (n = 3,500). HEK293 GAL4-VP16 pG5luc reporter, luciferase luminescence; scaled: DMSO wells 0%, SAHA wells 100%;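 active = activation above the solvent-only control well mean plus 3 SD, averaged across control plates, cut at about 5.2% in these data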
* marks the source's active call; other numbers are inactive results; . = no result shown.

SMILES | hcDAF-12 act | SMARCA2 activ | DAX1 inh-1 | ssDAF12 agonist | DAX1 inh-2 | hgDAF12 agonist | SMARCA2 conf | VP16 Luc act
CCc1ccccc1CNC(=O)C1CCC(CNS(=O)(=O)c2cccc3cccnc23)CC1 (configuration not stated) | -1.9 | -0.6 | -0.5 | -0.6 | . | -0.7 | . | .
COC(=O)C1C(=O)c2c([nH]c(C(=O)OC3CCCC3)c2C)CC1C (configuration not stated) | 6.0* | 8.2* | 3.3 | 0.1 | 2.1 | 8.9 | 7.2 | 8.4*
CCOC(=O)c1cnc2c(ccc3ccccc32)c1NCCCN(C)C | 2.4 | 19.4* | 1.4 | 0.2 | 8.1* | 13.1* | 40.0* | 8.1*
CCOC(=O)c1ccc(NC(=S)N(CCN(C)C)C(C)c2ccncc2)cc1 (configuration not stated) | -1.3 | 11.3* | -0.5 | -1.5 | -0.2 | -1.1 | -2.3 | -0.8
CCOc1cccc(-c2nn3c(-c4cccc(C)c4)nnc3s2)c1 | -1.3 | -5.2 | 1.3 | -1.3 | . | -0.5 | . | .
COc1ccc(C(=O)N/N=C(/C)c2cccc(NC(=O)C(F)(F)F)c2)cc1 | -1.2 | 14.0* | 1.2 | -1.1 | -0.6 | 2.5 | 7.6 | 7.0*
COc1ccc(-c2cc(C(=O)N3CCCCC3)no2)cc1OC | 3.9 | 8.7* | 1.7 | -1.0 | 1.3 | 6.3 | 5.7 | 5.3*
COc1ccc(C(=O)Nc2ccc3c(c2)C(=O)N(C)[C@H]2CC[C@H](CC(=O)NCC4CC4)O[C@@H]2CO3)cc1 | -0.9 | -4.4 | 1.4 | -1.1 | . | 1.2 | . | .
Cc1ccc(/C=N/NC(=O)Nc2ccccc2)o1 | 4.4 | 8.2* | 2.3 | 0.0 | 2.1 | 11.0* | 11.8* | 10.3*
COC(=O)c1cc(S(=O)(=O)NCC2CCN(C(=O)C(=O)c3cccs3)CC2)cs1 | -1.5 | -4.1 | 0.7 | -0.9 | . | 1.9 | . | .
COc1ccc2c3c(cccc13)C(=O)N(O)C2=O | 3.5 | 9.0* | 1.5 | -0.2 | 0.8 | 8.1 | 44.4* | 1.2
CC(=O)c1ccc(NC(=O)[C@@]2(CC(=O)O)CC(/C=C/c3ccccc3)=NO2)cc1 | -0.4 | -1.4 | -0.3 | -0.7 | 0.4 | -0.8 | . | .
CCCCCCN1CCS(=O)(=O)N(Cc2ccc(OC)cc2)C(C(=O)OC)C1 (configuration not stated) | -3.5 | -2.1 | -1.4 | -1.9 | . | -1.2 | . | .
O=[N+]([O-])c1cccc(-c2ccc(C(=S)N3CCN(c4ccc(F)cc4)CC3)o2)c1 | 0.0 | 9.1* | -0.2 | -0.6 | 0.0 | 1.8 | 0.0 | -0.9
CCCCN(C(=O)C(C)Oc1ccc(Cl)cc1)c1c(N)n(CCCC)c(=O)[nH]c1=O (configuration not stated) | -0.3 | 8.2* | 2.2 | -1.0 | 0.5 | -1.6 | -0.7 | -1.8
CCOC(=O)c1cccc(-c2cc(C(C)=O)c3n(c2=O)CCC3)c1 | -0.8 | -2.1 | 0.2 | -1.1 | . | 0.4 | . | .
CCOC(=O)c1c(CN2CCN(Cc3ccccc3)CC2)n(C)c2cc(Br)c(OC)cc12 | -0.3 | -5.6 | -0.6 | -0.4 | 0.2 | 1.7 | . | .
Nc1nc2cc(S(=O)(=O)NC3=NCCCCC3)ccc2s1 | -2.1 | 9.8* | -1.3 | -0.9 | 3.2 | -3.1 | -2.4 | 0.0
CSc1nc(Cl)cc(Nc2ccc(O)cc2)n1 | -0.1 | 14.2* | 0.5 | 0.3 | 1.6 | 5.3 | 5.9 | 3.8
C/C(=N\NC(=S)Nc1ccccc1)C1Cc2ccccc2C(=O)O1 (configuration not stated) | 1.5 | 8.3* | 0.8 | -0.2 | . | 4.5 | 2.4 | 2.8
O=c1c(C(c2ccc(F)cc2)c2c(O)nc3n(c2=O)CCS3)c(O)nc2n1CCS2 | -1.4 | 9.3* | -0.1 | -1.0 | -1.9 | 0.9 | 5.4 | 1.3
C/C(CC(=O)Nc1ccc2c(c1)OCO2)=N\NC(=O)c1ccccc1N | 0.0 | 16.8* | 0.6 | -0.1 | . | 5.1 | -1.6 | 2.3
C[C@H](CO)N1C[C@H](C)[C@@H](CN(C)C(=O)Nc2ccc3c(c2)OCO3)Oc2ccc(NC(=O)Cc3ccccc3)cc2C1=O | 0.8 | -0.5 | 0.3 | -1.3 | 1.4 | -0.2 | . | .
O=C(CCc1nnc(CCCCc2ccccc2)o1)NC1CCCC1 | -2.5 | -3.2 | -0.7 | -1.5 | -0.4 | -0.3 | . | .
CCOC(=O)C1=CCN(S(=O)(=O)c2cccc(Cl)c2)C1c1cccc(Br)c1 (configuration not stated) | -2.0 | -3.5 | -2.0 | -1.7 | . | -1.8 | . | .
SMILES | hcDAF-12 act | SMARCA2 activ | DAX1 inh-1 | ssDAF12 agonist | DAX1 inh-2 | hgDAF12 agonist | SMARCA2 conf | VP16 Luc act
COc1ccc(OCC(=O)OC(C)CN2CCOCC2)cc1 (configuration not stated) | -1.3 | 8.8* | -0.5 | -0.3 | -0.4 | -0.3 | -0.4 | 0.4
Cc1ccc(C)c(C(=O)COC(=O)c2cccc(N3C(=O)c4c(C)nc5ccccc5c4C3=O)c2)c1 | 5.5 | 14.2* | 2.6 | 0.3 | 2.6 | 9.9 | 0.8 | 2.6
COc1ccccc1-c1nn2c(-c3ccco3)nnc2s1 | 1.9 | 14.6* | 2.9 | -0.1 | 5.9* | 7.9 | 26.3* | 10.4*
Cc1cc(C)c2nc(-n3nc(C)cc3N)cc(C)c2c1 | 5.7* | 10.4* | 1.4 | -0.1 | 1.0 | 6.6 | 8.2* | 6.2*
O=C(NC1CCCCN(Cc2cccc(Cl)c2)C1=O)c1ccc(F)c(F)c1 (configuration not stated) | -1.5 | -2.0 | -0.1 | -1.8 | . | 0.1 | . | .
COc1ccccc1C(O)Cc1nc2ccccc2n1C (configuration not stated) | 1.2 | 1.7 | 0.4 | -0.6 | 0.3 | 4.2 | . | .
COC(=O)[C@]12C[C@H](CC(=O)N3CCN(C(=O)C4CC4)CC3)C(=O)N(Cc3ccccc3)C1=C[C@H](C(C)(C)C)O[C@@H]2C | -0.6 | -4.1 | 0.8 | -0.8 | . | -0.3 | . | .
CN(C)CCOc1nc(-c2ccccc2)nc2c1oc1ccccc12 | -0.1 | 16.1* | -0.5 | -0.5 | 0.3 | 3.2 | 31.2* | 0.8
COc1ccc(CCNC(=O)c2cc3c(=O)n4ccccc4nc3n(C3CCCCC3)c2=N)cc1OC | -2.1 | 11.8* | -3.8 | -1.8 | 0.5 | -2.0 | 5.8 | 1.8
Cc1ccc(OCC(=O)Nc2cccc(C)n2)c(C)c1 | 3.7 | 10.5* | 3.2 | -0.3 | 0.7 | 10.8* | 2.8 | 11.6*
O=C(NCc1cccs1)c1cccc2c(-c3cccnc3)coc12 | -1.2 | -3.2 | -0.4 | -1.4 | . | 6.4 | . | .
CN(CC(=O)NCc1ccncc1)S(=O)(=O)c1ccc(F)cc1 | 1.0 | 8.3* | 0.4 | -1.6 | 0.6 | -0.5 | -1.8 | -0.2
CSc1nsc(SCC(=O)Nc2ccccc2)n1 | 2.7 | 8.8* | 0.6 | -0.3 | -0.8 | 4.2 | 5.5 | 0.7
O=C(CN1CCCCC1)Nc1c2c(nc3ccccc13)N(c1ccccc1)CC2 | 1.1 | 10.8* | -0.7 | -0.8 | -0.3 | -1.7 | 9.4* | 2.2
Fc1ccc(Oc2nc(-c3ccccn3)nc3ccccc23)cc1 | 0.4 | 9.0* | 0.2 | -1.0 | . | 4.3 | -4.6 | 2.7
COC(=O)[C@H]1C[C@]2(C(/C=C(\C)CCC=C(C)C)S(=O)(=O)c3ccccc3)c3ccccc3N[C@H]2N1 (some centres not stated) | -1.3 | . | . | -1.8 | . | -1.2 | . | .
CCN(Cc1nc(-c2cccc(Cl)c2)no1)CC1CCCO1 (configuration not stated) | -0.4 | -3.4 | 0.2 | -1.1 | -0.5 | 1.2 | . | .
